Values joined by “and” are separate entries in the source; they are usually repeats but may differ in a detail not shown here. Identical values can stand only once. ± gives the uncertainty stated by the source.
What follows are compounds tested on HEK293T-Rex ERSE-FLuc (assay: ERSE-FLuc reporter activation, triplicate confirmation, relative to 500 nM thapsigargin (% of thapsigargin); higher = stronger ATF6/ERSE reporter activation). Details: 6.8 µM; 18 h; screen: confirmation.
Protocol: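 HEK293T-Rex cells stably expressing the ERSE-firefly luciferase (BiP promoter, ATF6-preferring) or XBP1-splicing Renilla luciferase (IRE1/XBP1s) reporter, 1536-well plates, compound at 6.8 µM for 18 hr at 37 °C; luminescence read […] and expressed as % activation = 100*(compound - median DMSO)/(median 500 nM thapsigargin - median DMSO). Primary screen was single-pass; confirmation screen in triplicate (mean ± SD).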
O=C(CCCN1CCC2(CC1)C(=O)NCN2c1ccccc1)c1ccc(F)cc1 showed an ERSE-FLuc reporter activation of 163 ± 21. For CC(=O)NC1C(OC2OC(CC(O)C3OC(n4ccc(=O)[nH]c4=O)C(O)C3O)C(O)C(O)C2NC(=O)/C=C\CCCCCCCCCC(C)C)OC(CO)C(O)C1O (stereo not given), the ERSE-FLuc reporter activation was 162 ± 5.7. Compound CNc1ccc2oc(C[C@H]3O[C@@]4(CC[C@H]3C)O[C@H]([C@H](C)C(=O)c3ccc[nH]3)[C@H](C)C[C@H]4C)nc2c1C(=O)O has an ERSE-FLuc reporter activation of 63.9 ± 3.1. Work on O=C(CCCN1CCC2(CC1)C(=O)N(Cc1cccc(F)c1)CN2c1ccccc1)c1ccc(F)cc1 yielded an ERSE-FLuc reporter activation of 215 ± 16. For C/C=C(/C)C(=O)O[C@H]1C(C)=C2[C@H]([C@@H]1OC(=O)CCCCCCC)[C@@](C)(OC(C)=O)C[C@H](OC(=O)CCC)[C@@]1(O)[C@H]2OC(=O)[C@@]1(C)O, the ERSE-FLuc reporter activation was 109 and 88.
